Compound activity (PubChem BioAssay)
Most compounds without a hit are left out; they make up all but 21% or so of the library.
Shiga inhibitor: A qHTS for Small Molecule Inhibitors of Shiga Toxin; Vero cells, Shiga toxin protein synthesis inhibition reporter; inhibition, % at 38.7 µM; 290,000 tested, 9.2% active; in the data active = inhibition mostly above about 28%, no sharp cut-off; inactive = mostly below about 43%; also: 0% is about no effect
CHX counter: Cycloheximide Counterscreen for Small Molecule Inhibitors of Shiga Toxin; cell reporter, cycloheximide protein synthesis inhibition counterscreen; max response, %; 300,000 tested, 12% active; AID 2314, 2010; in the data active = max response mostly above about 13%, no sharp cut-off; inactive = mostly below about 14%; also: read at 38.3 µM for the half of the compounds with a filed dose; 0% is about no effect
AMA1-RON2 inh: qHTS for Inhibitors of AMA1-RON; Towards Development of Antimalarial Drug Lead: Primary Screen; Plasmodium falciparum AMA1 (3D7) - RON2 peptide interaction; AlphaScreen AMA1-biotinylated RON2 peptide binding; Potency, µM (top dose mostly 58.2 µM), for the others: top-dose activity change, negative = inhibition, usual class: inhibitors; 360,000 tested, 0.2% active;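 also: potency is read from the fitted curve at half-maximal effect; 0% = vehicle wells and -100% = peptide control; nearly all actives have a fitted effect of over 45% in size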
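AMA1 (3D7) with his tag at 25 nM final met compounds first, then biotinylated RON2 peptide at 25 nM; detection used donor plus acceptor beads, 10 µg/mL apiece, read by AlphaScreen after 30 min at room temperature.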
Pf growth 96h: Primary qHTS for delayed death inhibitors of the malarial parasite plastid, 96 hour incubation; P. falciparum luciferase reporter growth, 96 h; Potency, µM (doses to about 28.7 µM), without a hit: at the top dose activity change, negative = inhibition, usual class: inhibitors; 320,000 tested, 6.9% active; AID 504834, 2011; also: potency is read from the fitted curve at half-maximal effect; % is scaled to controls: 0 for no effect and ±100 for the full control effect
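Parasite growth measured via integrated firefly luciferase reporter in P. falciparum. Infected erythrocytes at 2% hematocrit, 0.05% parasitemia final were treated 96 hours at 37 C under 5% CO2, and luminescence was read.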
HCV inh: qHTS Assay for Inhibitors of Hepatitis C Virus (HCV); Huh7.5.1 HCVcc-Cre infection, luciferase reporter, 44 h; Potency, µM (top dose mostly 41.8 µM), for inactives: at the top dose activity change, negative = inhibition, actives largely listed as inhibitors; 340,000 tested, 3.4% active; AID 651820, 2012; also: potency is read from the fitted curve at half-maximal effect; % is scaled to controls: 0 for no effect and ±100 for the full control effect
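HCVcc-Cre virus at an moi near 0.5 was added right after compound to cells cultured 4 h from seeding (1,000 cells/well). Luciferase activity was determined 44 h later, 15 min after substrate addition at RT.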
Pf growth 48h: Primary qHTS for delayed death inhibitors of the malarial parasite plastid, 48 hour incubation; Potency, µM (doses to about 28.7 µM), inactives show top-dose activity change, negative = inhibition, hits mostly inhibitors; 310,000 tested, 5.9% active; P. falciparum luciferase growth in erythrocytes, 48 h; AID 504832, 2011; also: potency is read from the fitted curve at half-maximal effect; % is scaled to controls: 0 for no effect and ±100 for the full control effect
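Luciferase-expressing parasites in RBCs, 2% Hct / 0.1% parasitemia final; RPMI 1640 + 0.5% Albumax; 37 C, 5% CO2, one generation; luminescence read-out, lower signal = inhibition.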
* hit, by the source's call; ? = inconclusive; . = no result given; + = active, no number; [ ] = another dose, or the depositor's remark. Unless noted, calls follow the shape of the dose curve; as a rule, active = well fitted curve in the direction sought with a large enough effect; inconclusive = small, poorly fitted or top-dose-only effect, or another doubt; inactive = no such curve, though single readings can be large; an effect the other way counts as inactive or inconclusive.

SMILES | Shiga inhibitor | CHX counter | AMA1-RON2 inh | Pf growth 96h | HCV inh | Pf growth 48h
CSc1ccc(CN2C(=O)C(C)ON=C2c2ccccc2F)cc1 (stereo unspecified) | . | . | -11% | . | . | .
CCOC(=O)Cn1nc(NC(=O)c2ccc(C(=O)OC)cc2)cc1C | 3 | 19* | 5% | 8% | ? | 28%
Cc1ccc2c(c1)nnn2C1CCN(S(=O)(=O)c2ccc(C(=O)N(C)C3CCCCC3)cc2)CC1 | 35 | -2 | 16% | ? | 13µM* | ?
O=C(Nc1ccccc1)C1C2/C=C\CCCCC21 (stereo unspecified) | 43* | 19* | -3% | -10% | 9% | 5%
CC(=O)Nc1ccc(N=Nc2ccc(O)cc2)cc1 | + | 35* | -15% | 134% | -18% | 276%
Cc1cc(/C=c2\sc3nc4ccccc4n3c2=O)c(C)n1-c1ccc(C(=O)O)cc1 | 6 | 9 | 9% | 58% | 12% | 16%
C#CCNc1c2c(nc3ncnn13)CC(C)CC2 (stereo unspecified) | 1 | -3 | 12% | 25% | -13% | 8%
CC(=O)N[C@H](CC(C)C)C(=O)O | . | . | . | -15% | . | -12%
COc1cc(OC)cc(C(=O)NN2CCOCC2)c1 | -6 | 1 | 15% | ? | 9% | 1%
CSc1cccc(NC(=O)CSc2ncccc2C(=O)Oc2cccc([N+](=O)[O-])c2)c1 | -1 | 17* | -6% | ? | 2% | 27%
Cc1cc(C(=O)N/N=C/c2cc(N=Nc3ccccc3)ccc2O)n[nH]1 | 18 | 17* | -19% | ? | 22µM* | ?
COc1cccc(C2=NC(C)(C)NC(c3ccccc3O)C2)c1 (stereo unspecified) | 56* | 34* | -18% | 0% | -29% | 9.3µM*
COc1cc(NC(=O)CSc2nnc(-c3ccncc3)o2)cc(OC)c1OC | -11 | -4 | 26% | ? | -5% | 17%
NNc1nc2c(Cl)c(Cl)ccc2s1 | 30* | 25* | 34% | -8% | 6% | 2%
Clc1ccc(-c2nnc3cccc(Cl)n23)c(Cl)c1 | -13 | -3 | 2% | ? | -7% | -17%
N#CCC(=O)N/N=C/c1cc([N+](=O)[O-])ccc1N1CCCC1 | 47* | 33 | 18% | ? | -10% | ?
O=C(Cc1ccc(S(=O)(=O)N2CCCC2)s1)Nc1nc2c(s1)CCCC2 | 46* | 28* | 5% | -1%[5.75 µM] | -12% | ?
COc1ccccc1/C=C/C=N/NC(=O)c1ccccn1 | 56* | 23* | ? | -2% | -16% | 358%
COc1cccc(C(=O)Nc2cc(NC(=O)c3ccco3)ccc2OC)c1 | -9 | -3 | -17% | -5% | ? | -22%
O=C(NC(O)C(=O)c1ccccc1)c1cccs1 (stereo unspecified) | -5 | -5 | -9% | 41% | 16% | .
CCc1ccc(NC(=O)c2cc(-c3ccc4c(c3)OCO4)on2)cc1 | -3 | -1 | 1% | 209% | 0% | 20%
COc1ccccc1-c1cn[nH]c1-c1ccc(OCC(=O)NN)cc1O | 20 | 1 | 80% | ? | 4% | ?
Cc1cc(OCC(=O)O/N=C(\N)c2ccccc2)ccc1Br | + | 33* | 28% | -23% | 11% | 22%
CCN1C(=O)[C@H]2[C@@H](c3ccc(-c4ccccc4)c(OC)c3)N[C@@](Cc3ccccc3)(C(=O)OC)[C@H]2C1=O | . | . | 12% | 0.66µM* | 18% | 1.9µM*
O=C(c1cc(S(=O)(=O)N2CCOCC2)ccc1F)N1CCc2ccccc21 | . | . | 12% | . | ? | .
SMILES | Shiga inhibitor | CHX counter | AMA1-RON2 inh | Pf growth 96h | HCV inh | Pf growth 48h
CCOC(=O)C1CCCN(C2=NC(=O)/C(=C/c3ccc(O)c(OC)c3)S2)C1 (stereo unspecified) | 30 | 14* | -7% | ? | -10% | -6%[0.00184 µM]
CCOC(=O)CNC(=O)N1CCC(CCOc2ccccc2)(C(=O)OCC)CC1 | . | -1 | 0% | 8.3µM* | -3% | 6%
CCN1CC2=C(OC(N)=C(C#N)C2c2cccs2)/C(=C/c2cccs2)C1 (stereo unspecified) | -16 | -1 | -16% | 54% | 22µM* | 12µM*
C=CCNC(=S)NC(=O)c1ccc(C)c(Br)c1 | 100* | 38* | 60% | 29% | -27% | -14%[5.75 µM]
O=S(=O)(Cc1ccccc1)C(c1ccccc1)S(=O)(=O)Cc1ccccc1 | . | . | -9% | . | . | .
Cc1ccc(-c2nc(CS(=O)(=O)CC(=O)Nc3cc(F)ccc3F)c(C)o2)cc1 | -4 | -1 | -4% | ? | ? | 40%
COc1ccc(N(CN2C(=O)c3ccccc3C2=O)C(=O)C(C)C)cc1 | 12 | 21* | -4% | ? | 28% | -15%
CCc1cc(-c2[nH]ncc2-c2nc3ccccc3n2C)c(O)cc1O | 13 | -3 | 95% | -25% | -22% | -18%
O=C(Nc1nnc([C@H]2C[C@H](O)[C@@H](CO)O2)s1)NC1CCCCC1 | . | . | 4% | . | . | .
O=C(CCn1ccc2cc(S(=O)(=O)N3CCCC3)ccc21)NCc1cccc(F)c1 | 11 | -3 | 11% | -20% | ? | -19%
O=C(CCCl)Nc1cccc2cccnc12 | 36 | 48* | . | . | . | .
CCN(CC)CCNC(=O)C1(O)c2cc(Br)ccc2NC(=O)N1c1ccccc1 (stereo unspecified) | -2 | 1 | 12% | 2.6µM* | 4% | -3%[0.00184 µM]
Cc1ccc(-n2nnnc2CNC(=O)c2ccc([N+](=O)[O-])o2)cc1C | . | . | -1% | ? | 22µM* | ?
CC(=O)Nc1ccc(N=NN2CCOCC2)cc1 | 73* | 46* | -2% | 39% | 9% | 17%
CC(=C/c1ccco1)/C=N/NC(=O)CSc1nnc(SCc2ccc(C)cc2)s1 | 33* | 45* | 11%[2.32 µM] | 91% | 5% | 90%
CN(C)/C=C/C(=O)c1nnn(C2CCCCC2)c1NC1CCCCC1 | 8 | 9 | -3% | . | -27% | 5.2µM*
O=C(Nc1ccc(F)cc1)N1CCN(c2ccc3nnc(-c4ccc(F)cc4)n3n2)CC1 | 10 | -1 | -4% | ? | ? | .
CCSC1=NC(C)(C)C=C(/C=C/c2ccc(Cl)cc2Cl)N1 | -11 | 3 | -9% | ? | ? | .
CC(C)(C)n1nnnc1C(c1ccccn1)N(Cc1ccccc1)Cc1ccc(Cl)cc1 (stereo unspecified) | 23 | 2 | -9% | 1.5µM* | ? | 12µM*
O=C(NCc1ccccc1)c1ccc(S(=O)(=O)NCc2ccco2)cc1 | 53* | 38* | 0% | -12% | -6% | 11%
CCOC(=O)c1cnc2ccc(C)cc2c1NCCN1CCOCC1 | -4 | 6 | -6% | 14% | -20% | 12µM*
